# Assay results taken from PubChem BioAssay AID720518 (National Center for Advancing Translational Sciences (NCATS), 2013).
# Results filed as inconclusive are left out. The source made the active and inactive calls. Calls follow the shape of the full dose curve.
# Assay: qHTS for Inhibitors of Cell Surface uPA Generation: Wild-type Protective Antigen (WT-PrAg) Counterscreen for Cherry-picked Compounds; also: 0% is about no effect
# Settings: cells, WT protective antigen toxicity counterscreen; series mostly up to 115 µM; activity (protection): at the top concentration
row,Structure (SMILES),activity (protection)
1,CC(CCc1ccccc1)NC(=O)c1ccc(NC(=O)c2cccc(Br)c2)cc1 (configuration not stated),-0.0435% (inactive)
2,CCCCN(CC(=O)Nc1cccc(S(=O)(=O)N2CCCC2)c1)Cc1nc2ccccc2c(=O)[nH]1,-2.42% (inactive)
3,O=C1NC(CCc2ccccc2)C(=O)N1Cc1ccccc1Cl (configuration not stated),4.02% (inactive)
4,Nc1ccc(S(=O)(=O)c2ccccc2)nc1,-0.39% (inactive)
5,CCC(=O)N(Cc1cc2ccc(C)cc2[nH]c1=O)c1ccccc1OC,-0.972% (inactive)
6,COc1ccc(CC(=O)OCC(=O)NNC(=O)c2ccccc2)cc1,-1.54% (inactive)
7,COc1cc(CNCCc2ccccc2)cc(Br)c1OCC(=O)Nc1ccccc1C,-1.07% (inactive)
8,CCN(C(=O)CSc1ncnc2sccc12)c1c(N)n(Cc2ccccc2)c(=O)[nH]c1=O,0.582% (inactive)
9,CCOc1cc(C(=O)OCC(=O)c2cc(C)n(CC3CCCO3)c2C)ccc1OCC(=O)N1CCOCC1 (configuration not stated),-1.31% (inactive)
10,O=C(COc1cccc2ccccc12)NNC(=O)c1cnccn1,-1.17% (inactive)
11,O=C(NC(=O)c1ccccc1)Nc1cccc(S(=O)(=O)N2CCCCC2)c1,-0.591% (inactive)
12,CCOc1cc(S(=O)(=O)NC2CC(C)(C)NC(C)(C)C2)ccc1Cl,0.451% (inactive)
13,COc1cc(NC(=S)NCCc2ccc(S(N)(=O)=O)cc2)c(OC)cc1Cl,7.74% (inactive)
14,C[C@]12CCC(O)CC1CCC1C2CC[C@]2(C)C(c3cc(C(F)(F)F)n[nH]3)CCC12 (some centres not stated),-2.57% (inactive)
15,O=C(C1CCN(c2nnc(N3CCCC3=O)s2)CC1)N1CCN(c2cccc(C(F)(F)F)c2)CC1,-1.97% (inactive)
16,CC1(C(=O)OCC(=O)Nc2ccc(Cl)cn2)CC1(Cl)Cl (configuration not stated),5.25% (inactive)
17,CCOc1ccc(NC(=S)N2CCC(c3ccc(C)cc3)C2)cc1 (configuration not stated),-1.3% (inactive)
